# Results taken from PubChem BioAssay (Tox21).
# Values without a mark were called inactive. Results filed as inconclusive are left out. A call without a number means that no potency is given here. Calls of active or inactive are those of the source. Unless noted, calls follow the shape of the dose curve; as a rule, active = well fitted curve in the direction sought with a large enough effect in the repeat runs; inconclusive = weak or mixed curves; inactive = no such curve, though single readings can be large; an effect the other way counts as inactive or inconclusive.
# Experiments:
# [1] = target: Luciferin 4-monooxygenase (Photinus pyralis) (UniProt P08659); assay: qHTS assay to identify small molecule inhibitors of firefly luciferase (AID 1224835); also: nearly all actives have a fitted effect of over 25% in size
# Sequence of Luciferin 4-monooxygenase (Photinus pyralis) (P08659 whole entry, looked up): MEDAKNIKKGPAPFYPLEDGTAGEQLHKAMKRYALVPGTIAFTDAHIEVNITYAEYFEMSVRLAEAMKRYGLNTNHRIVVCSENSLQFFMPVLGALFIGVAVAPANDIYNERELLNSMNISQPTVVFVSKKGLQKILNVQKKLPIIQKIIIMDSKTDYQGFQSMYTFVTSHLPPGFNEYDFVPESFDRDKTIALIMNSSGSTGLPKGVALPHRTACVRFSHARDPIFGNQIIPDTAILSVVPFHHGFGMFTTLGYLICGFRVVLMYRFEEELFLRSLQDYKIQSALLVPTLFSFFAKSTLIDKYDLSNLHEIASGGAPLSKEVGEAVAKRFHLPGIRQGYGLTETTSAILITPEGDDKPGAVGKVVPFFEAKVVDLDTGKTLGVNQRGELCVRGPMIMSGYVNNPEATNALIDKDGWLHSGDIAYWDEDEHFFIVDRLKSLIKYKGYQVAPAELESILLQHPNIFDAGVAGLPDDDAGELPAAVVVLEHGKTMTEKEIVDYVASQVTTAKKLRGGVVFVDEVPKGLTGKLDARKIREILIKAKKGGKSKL
# Outline: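 Inhibition of purified Photinus luciferase is measured by luminescence. Substrate levels (D-luciferin, ATP) sit at their KM values. Each compound is tested in a concentration series.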
# [2] = qHTS assay to identify small molecule agonists of the constitutive androstane receptor (CAR) signaling pathway - cell viability counter screen (AID 1224836); also: nearly all actives have a fitted effect of over 45% in size
# Outline: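 Counter screen multiplexed with the CAR reporter readout: HepG2 cells co-transfected with hCAR and the CYP2B6-2.2kb construct receive a 15-concentration compound series and 0.75 uM PK11195 (final), then CellTiter-Fluor fluorescence is read after 23 h.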
# [3] = target: Nuclear receptor subfamily 1 group I member 3 (Homo sapiens) (UniProt Q14994); assay: qHTS assay to identify small molecule antagonists of the constitutive androstane receptor (CAR) signaling pathway (AID 1224838);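 also: HepG2 cells stably expressing hCAR with CYP2B6 luciferase reporter stimulated by CITCO; nearly all actives have a fitted effect of over 40% in size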
# Sequence of Nuclear receptor subfamily 1 group I member 3 (Homo sapiens) (Q14994 whole entry, looked up): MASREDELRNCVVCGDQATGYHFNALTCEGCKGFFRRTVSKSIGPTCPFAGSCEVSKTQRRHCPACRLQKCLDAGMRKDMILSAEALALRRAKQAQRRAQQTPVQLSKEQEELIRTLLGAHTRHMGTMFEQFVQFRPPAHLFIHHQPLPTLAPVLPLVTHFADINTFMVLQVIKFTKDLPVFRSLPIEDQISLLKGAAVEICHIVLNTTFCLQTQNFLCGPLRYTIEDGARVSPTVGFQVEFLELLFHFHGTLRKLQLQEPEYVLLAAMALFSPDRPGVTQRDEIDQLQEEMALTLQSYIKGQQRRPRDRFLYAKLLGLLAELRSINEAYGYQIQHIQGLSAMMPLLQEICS
# Outline: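 Antagonist mode used CITCO at a final 50 nM to activate CAR in human hepatoma HepG2 cells carrying stable hCAR and a 2.2 kb CYP2B6 promoter-luciferase construct. Compounds were tested at 15 concentrations over 24 h, with luminescence as the end point.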
# [4] = target: Nuclear receptor subfamily 1 group I member 3 (Homo sapiens) (UniProt Q14994); assay: qHTS assay to identify small molecule agonists of the constitutive androstane receptor (CAR) signaling pathway (AID 1224839); also: nearly all actives have a fitted effect of over 15% in size; also: potency is read from the fitted curve at half-maximal effect
# Outline: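 A 15-concentration quantitative screen uses HepG2 cells co-transfected stably with human CAR and CYP2B6-2.2kb reporter. Treatment lasts 24 h with 0.75 uM PK11195 final present; ONE-Glo luminescence is the signal.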
# [5] = qHTS assay to identify small molecule antagonists of the estrogen related receptor signaling pathway with the pleiotropic PPARgamma coactivator (PGC) from Tox21 10K library (AID 1224841; call rule not given here; also: actives are mostly falling curves and most rising ones were filed inactive; nearly all actives have a fitted effect of over 50% in size)
# Outline: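 Steps: plate 2,000 PGC/ERR cells per well; incubate 6 h at 37 C with 5% CO2; transfer compounds from DMSO stocks by pin tool; incubate 18 h at 37 C; add One-Glo; measure luminescence 30 min later.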
# [6] = qHTS assay to identify small molecule agonists of the estrogen related receptor signaling pathway with the pleiotropic PPARgamma coactivator (PGC) from Tox21 10K library (AID 1224842); also: nearly all actives have a fitted effect of over 15% in size
# Outline: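 Luminescence from One-Glo (30 min, room temperature) measured after PGC/ERR cells had 18 h at 37 C with pinned compound (23 nL in DMSO). Cells had been seeded at 2,000 per well and pre-incubated 6 h.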
# [7] = qHTS assay to identify small molecule agonists of H2AX (AID 1224845; active = well fitted activation curve with a large enough effect in the signal ratio in the repeat runs, not every such curve was filed as active; the % refers to the signal ratio)
# Outline: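 Phospho-H2AX Ser139 measured by HTRF (ex 320 nm; em 665 and 620 nm) after 24 hr antibody incubation. Compounds, 15 concentrations, 0.76% DMSO, were applied to CHO-K1 cells for 3hr at 37C before lysis.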
# [8] = qHTS assay to identify small molecule agonists of H2AX - cell viability counter screen (AID 1224847; calls by dose curve; also: top concentration of the series differs between compounds; nearly all actives have a fitted effect of over 30% in size)
# Outline: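 We seed wild-type CHO-K1 cells overnight, treat them for 3 hr at 37C with compounds in 15-concentration series, and quantify remaining viability by CellTiter-Glo luminescence.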
# [9] = qHTS assay to identify small molecule antagonists of the estrogen related receptor (ERR) signaling pathway from Tox21 library (AID 1224848); also: nearly all actives have a fitted effect of over 50% in size
# Outline: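 ERR cell line, 2,000 cells/well. 6 h settle, then compound (DMSO) added; 18 h at 37 C; ONE-Glo luminescence after 30 min RT.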
# [10] = qHTS assay to identify small molecule agonists of the estrogen related receptor (ERR) signaling pathway from Tox21 library (AID 1224849; calls by dose curve; also: nearly all actives have a fitted effect of over 15% in size); settings: ERR reporter cell line, ONE-Glo luciferase, 18 h; at 92.4 µM (top of the series) unless noted
# Outline: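 Cells carrying the ERR reporter were plated and allowed to settle for 6 h, exposed to library compounds for 18 h at 37 C, then lysed with ONE-Glo and luminescence measured.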
# [11] = qHTS RealTime-Glo MT Cell Viability Assay in HepG2 cells - 24 hour (AID 1224867); also: nearly all actives have a fitted effect of over 50% in size
# Outline: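 Cells + NanoLuc/prosubstrate dispensed (600 cells/well) → 5 h at 37 C/5% CO2 → compounds in DMSO transferred → 40 h incubation at 37 C, luminescence read at 0, 8, 16, 24, 32, 40 h.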
# [12] = qHTS RealTime-Glo MT Cell Viability Assay in HEK293 cells - 32 hour (AID 1224868); also: nearly all actives have a fitted effect of over 50% in size; also: potency is read from the fitted curve at half-maximal effect
# Outline: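 Tox21 10K qHTS, HEK293, 600 cells/well, RealTime-Glo reagent co-dispensed with cells; 5 h preincubation, compound by pintool, 37 C, luminescence at 0–40 h.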
# [13] = A CellTox Green Cytotoxicity Assay to monitor cytotoxicity in HEK293 cells - 0 hour (AID 1224869); also: nearly all actives have a fitted effect of over 50% in size
# Outline: (§1)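 Cells (HEK293, 600/well) and dye reagent are dispensed together. After 5 h at 37 C, 23 nL compound is pinned in. Plates stay at 37 C for 40 h with fluorescence read at 0h, 8h, 16h, 24h, 32h and 40h.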
# [14] = qHTS RealTime-Glo MT Cell Viability Assay in HepG2 cells - 40 hour (AID 1224870); also: nearly all actives have a fitted effect of over 50% in size
# Outline: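 Real-time viability: cells seeded at 600 per well together with NanoLuc and cell-permeant prosubstrate, compounds added after 5 h incubation. Luminescence tracked at 0, 8, 16, 24, 32 and 40 h of exposure.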
# [15] = A CellTox Green Cytotoxicity Assay to monitor cytotoxicity in HEK293 cells - 40 hour (AID 1224871); also: nearly all actives have a fitted effect of over 45% in size
# Outline: as §1
# [16] = qHTS assay to identify small molecule antagonists of the constitutive androstane receptor (CAR) signaling pathway - cell viability counter screen (AID 1224837); also: nearly all actives have a fitted effect of over 45% in size
# Outline: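 Viability was measured with CellTiter-Fluor in a HepG2 line carrying stably transfected hCAR and a CYP2B6-2.2kb construct. Cells were exposed for 23 hr at 37 C to 15 compound concentrations with 50 nM CITCO as agonist.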
# [17] = qHTS assay to identify small molecule agonists of the hypoxia (HIF-1) signaling pathway - cell viability counter screen (AID 1224844; calls by dose curve; also: nearly all actives have a fitted effect of over 50% in size)
# Outline: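 Cytotoxicity was measured in parallel with the HRE-driven beta-lactamase readout: after 17 hrs of compound exposure at 37C, HRE-bla ME-180 cells received CellTiter-Glo and luminescence was recorded 30 min later.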
# [18] = qHTS assay to identify small molecule agonists of the hypoxia (HIF-1) signaling pathway (AID 1224846; active = well fitted activation curve with a large enough effect in the signal ratio in the repeat runs, not every such curve was filed as active; the % refers to the signal ratio)
# Outline: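 Compounds from the Tox21 10K library, dissolved in DMSO, are tested for induction of a hypoxia response element–controlled beta-lactamase reporter in ME-180 cells. Exposure lasts 17 hrs at 37C after a 5 hr settling period, followed by CCF4-AM FRET substrate.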
# [19] = qHTS assay to identify small molecule antagonists of the estrogen related receptor signaling pathway with the pleiotropic PPARgamma coactivator (PGC) from Tox21 10K library - cell viability counter screen (AID 1224840; active = well fitted cell-killing curve with a large enough effect in the repeat runs, not every such curve was filed as active; also: nearly all actives have a fitted effect of over 40% in size)
# Outline: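 Multiplexed viability counter screen in the PGC/ERR cell line: cells treated with DMSO-dissolved compounds for 17.5 hours at 37 C, then viability measured as CellTiter-Fluor fluorescence.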
# [20] = target: Thyrotropin receptor (Homo sapiens) (UniProt P16473); assay: qHTS assay to identify small molecule agonists of the thyroid stimulating hormone receptor (TSHR) signaling pathway (AID 1224843; calls by dose curve; also: nearly all actives have a fitted effect of over 45% in size)
# Sequence of Thyrotropin receptor (Homo sapiens) (P16473 whole entry, looked up): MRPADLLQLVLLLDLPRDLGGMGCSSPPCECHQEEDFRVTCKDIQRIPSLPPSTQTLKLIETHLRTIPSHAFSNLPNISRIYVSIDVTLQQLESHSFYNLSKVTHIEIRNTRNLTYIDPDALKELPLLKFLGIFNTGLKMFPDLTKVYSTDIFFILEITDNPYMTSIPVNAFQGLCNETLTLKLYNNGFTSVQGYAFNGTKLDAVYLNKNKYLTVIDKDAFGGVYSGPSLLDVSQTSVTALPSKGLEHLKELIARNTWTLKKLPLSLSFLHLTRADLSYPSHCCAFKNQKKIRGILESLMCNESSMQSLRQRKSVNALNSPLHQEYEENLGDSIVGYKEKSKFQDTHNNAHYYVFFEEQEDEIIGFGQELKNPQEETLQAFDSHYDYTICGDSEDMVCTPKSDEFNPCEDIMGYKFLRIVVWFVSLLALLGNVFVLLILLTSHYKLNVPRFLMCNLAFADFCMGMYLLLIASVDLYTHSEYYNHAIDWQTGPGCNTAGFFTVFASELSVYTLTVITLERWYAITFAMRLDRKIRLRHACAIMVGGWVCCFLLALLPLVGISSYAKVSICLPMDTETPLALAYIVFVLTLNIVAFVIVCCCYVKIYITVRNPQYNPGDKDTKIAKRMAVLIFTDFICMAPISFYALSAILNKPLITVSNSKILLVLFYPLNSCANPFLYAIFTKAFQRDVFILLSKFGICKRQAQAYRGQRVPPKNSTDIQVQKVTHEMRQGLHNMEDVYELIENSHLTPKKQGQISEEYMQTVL
# Outline: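 A cell-based cAMP HTRF format was run in TSHR-transfected HEK293 cells, 800 per well. Treatment: 30 min, room temperature. Detection: 1 h with labelled cAMP and anti-cAMP cryptate. Concentration-response over 15 points, three replicates.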
Compound,Potency [1],Potency [2],Potency [3],Potency [4],Potency [5],Potency [6],Potency [7],Potency [8],Potency [9],"activity change, positive = activation [10]",outcome [11],Potency [12],Potency [13],Potency [14],Potency [15],Potency [16],Potency [17],outcome [18],Potency [19],Potency [20]
CC(=O)c1cccnc1,inactive,inactive,inactive,inactive,inactive,inactive,inactive,inactive,inactive,4.95%,inactive,inactive,inactive,inactive,inactive,,,,,
C1=COCCC1,,inactive,,,,,,inactive,,,inactive,inactive,inactive,inactive,inactive,inactive,inactive,inactive,,
Sc1nc(S)nc(S)n1,,inactive,,,inactive,inactive,inactive,inactive,,-29.2% [at 42.5 µM],inactive,inactive,inactive,inactive,inactive,inactive,,,inactive,inactive
C=C[Si](OCC)(OCC)OCC,,inactive,,,,,inactive,,,,inactive,inactive,inactive,inactive,inactive,inactive,inactive,inactive,inactive,inactive
Clc1cc(Cl)c2c(c1)N=C1CCCCCN1C2,,inactive,inactive,,inactive,inactive,,,inactive,2.85% [at 42.5 µM],inactive,,inactive,inactive,,inactive,inactive,inactive,inactive,
CC(=O)Nc1ccccc1O,,inactive,inactive,inactive,,inactive,inactive,inactive,inactive,-0.899%,inactive,inactive,inactive,inactive,inactive,,inactive,,,
Cc1ccc(NC(=O)c2ccc(CN3CCN(C)CC3)cc2)cc1Nc1nccc(-c2cccnc2)n1,,,inactive,13.3 µM (active),,,,inactive,,,,21.3 µM (active),inactive,inactive,inactive,,inactive,,inactive,inactive
COC(=O)/C=C/C(C)=C\C=C\C(C)=C\C=C\C=C(C)\C=C\C=C(C)\C=C\C(=O)O,,inactive,inactive,,inactive,inactive,inactive,inactive,inactive,4.73%,inactive,inactive,inactive,inactive,inactive,inactive,,inactive,inactive,
Nc1ccc(F)cc1F,,inactive,inactive,inactive,,,inactive,,,,inactive,inactive,inactive,inactive,inactive,inactive,inactive,inactive,inactive,
